Most compounds without a hit are left out; they make up all but 2.4% or so of the library.
WRN inhibitor: inhibitors of human WRN helicase. Q14191. WRN helicase unwinding, fluorescent forked duplex, kinetic. Potency, µM (titrated, usually from 114 µM), without a hit: top-dose activity change, negative = inhibition, actives largely listed as inhibitors. 0.46% of 360,000 active. AID 651768; note: % is set by controls: 0 for no effect and ±100 for the full control effect; nearly all actives have a fitted effect of over 55% in size
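Kinetic fluorescence helicase assay: unwinding of a quenched forked DNA duplex (100 nM final) with 2 mM ATP final raises red fluorescence (525/598 nm). Compounds sat 15 min at room temperature with 20 nM WRN beforehand.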
FEN1 inh: inhibitors of human flap endonuclease 1 | Recombinant FEN1 flap cleavage, fluorescence, 15 min | Potency, µM (highest dose often 114 µM), for inactives: at the top dose activity change, negative = inhibition, usual class: inhibitors | 0.35% of 390,000 active | AID 588795; note: % is set by controls: 0 for no effect and ±100 for the full control effect; nearly all actives have a fitted effect of over 65% in size
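Quantitative HTS format: each compound was titrated, incubated with 10 nM nuclease for 15 min at room temperature, then challenged with flap substrate at 50 nM final. Signal change over 15 min gave concentration–effect curves.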
Pol beta inh: DNA polymerase beta (human) inhibition. Potency, µM (doses to about 114 µM), for inactives: at the top dose activity change, negative = inhibition, actives largely listed as inhibitors. Pol beta primer extension/strand displacement, fluorescence kinetic. 1.3% of 340,000 active. AID 485314. P06746; note: % is set by controls: 0 for no effect and ±100 for the full control effect
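Human Pol beta at 10 nM; strand-displacement substrate 50 nM final. Compound exposure 15 min at room temperature before start, reaction 10 min at room temperature.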
POLK inh: blocks human DNA polymerase kappa activity. purified Pol kappa, fluorescent DNA synthesis assay, 10 min. Potency, µM (doses to about 107 µM), for inactives: at the top dose activity, negative = inhibition, most hits filed as inhibitors. AID 588579. 0.53% of 400,000 active; note: % is set by controls: 0 for no effect and ±100 for the full control effect
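Readout: fluorescence, taken kinetically at 0 and 10 min. Conditions: 10 nM Pol kappa, 15 min RT compound preincubation, 50 nM substrate final. Controls: enzyme-free buffer wells.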
POLH inh: blocks human DNA polymerase eta activity; Q9Y253; recombinant Pol eta, fluorescent DNA replication assay; Potency, µM (titrated, usually from 114 µM), without a hit: at the top dose activity change, negative = inhibition, usual class: inhibitors; 1.2% of 390,000 active; note: % is set by controls: 0 for no effect and ±100 for the full control effect
Target sequence (Q9Y253 whole entry, looked up): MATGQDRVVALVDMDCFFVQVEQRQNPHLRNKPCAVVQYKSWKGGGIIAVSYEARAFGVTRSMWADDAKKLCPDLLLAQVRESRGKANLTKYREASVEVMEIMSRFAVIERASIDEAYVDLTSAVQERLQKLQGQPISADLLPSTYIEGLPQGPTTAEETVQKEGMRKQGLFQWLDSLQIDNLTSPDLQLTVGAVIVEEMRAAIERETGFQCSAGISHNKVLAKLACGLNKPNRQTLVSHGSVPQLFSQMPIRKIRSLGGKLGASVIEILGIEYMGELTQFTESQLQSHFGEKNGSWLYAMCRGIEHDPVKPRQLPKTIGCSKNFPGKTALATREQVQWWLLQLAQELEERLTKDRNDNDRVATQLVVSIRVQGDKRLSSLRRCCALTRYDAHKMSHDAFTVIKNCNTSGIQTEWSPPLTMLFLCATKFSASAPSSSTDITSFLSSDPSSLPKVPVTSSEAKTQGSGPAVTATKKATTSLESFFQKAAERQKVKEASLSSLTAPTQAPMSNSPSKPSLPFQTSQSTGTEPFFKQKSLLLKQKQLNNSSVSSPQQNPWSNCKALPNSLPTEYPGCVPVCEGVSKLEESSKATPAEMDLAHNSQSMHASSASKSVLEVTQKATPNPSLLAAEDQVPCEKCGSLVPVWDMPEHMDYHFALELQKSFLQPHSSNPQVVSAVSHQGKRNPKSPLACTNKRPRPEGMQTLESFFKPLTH
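Fluorescent replication assay: 50 nM final substrate added after a 15 min room-temperature compound preincubation with 10 nM enzyme. Signal taken at 0 min and again at 10 min.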
Pol iota inh: inhibitors of human DNA polymerase iota; 1% of 390,000 active; Potency, µM (top dose mostly 115 µM), for the others: at the highest dose activity, negative = inhibition, most hits filed as inhibitors; Pol iota fluorescent replication assay, 10 min; Q9UNA4
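Fluorescent replication assay read twice, at 0 min and 10 min after adding 50 nM (final) substrate. Enzyme (10 nM) and compounds were first incubated 15 min at room temperature; enzyme-free buffer wells were negative controls.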
An asterisk follows results filed as active; ? = inconclusive; / = no result shown; [ ] = another dose, or the depositor's remark. Calls come from the whole dose curve; as a rule, active = well fitted curve in the direction sought with a large enough effect; inconclusive = small, poorly fitted or top-dose-only effect, or another doubt; inactive = no such curve, though single readings can be large; an effect the other way counts as inactive or inconclusive. Potency is the fitted concentration of half-maximal effect.

SMILES	WRN inhibitor	FEN1 inh	Pol beta inh	POLK inh	POLH inh	Pol iota inh
N#Cc1c(N)oc(-c2ccco2)c1-c1ccco1	-35.2%	-17.2%	-15.5%	?	?	?
CCc1ccc(NC(=O)c2nnn(Cc3cccc(C(F)(F)F)c3)c2N)cc1	/	-4.9%	15.7%	-12.4%	-8.9%	7.2%
N#CCC(=O)N1CC2(CC(c3cccc(NC(=O)COc4ccc(Cl)cc4)c3)=NO2)C[C@@H]1C(N)=O (stereo partly specified)	7.3%	7.4%	2.2%	-12.3%	-4.9%	9.1%
Cn1c(=O)c2sccc2n2c(CCC(=O)N3CCN(c4ccc(F)cc4)CC3)nnc12	/	0.7%	-21.1%	-10.6%	/	-25.3%
CC(C)c1ccc(CN(C(=O)/C=C/c2ccco2)C2CCS(=O)(=O)C2)cc1 (stereo unspecified)	?	-8.1%	?	-24.5%	?	?
CC1(C)OC[C@@H]2O[C@@]3(C(=O)O)OC(C)(C)O[C@@H]3[C@@H]2O1	/	/	/	5.7%[19.4 µM]	/	/
Nc1nn2c(C(F)(F)F)cc(=O)[nH]c2c1N=Nc1cccc(F)c1	4.3%	-3.4%	34.7%	-4.5%	-6.7%	25.1%
CCOC(=O)C1CCN(C(=O)CCc2nnc3ccc(N4CCC(C)CC4)nn23)CC1	4.6%	6.9%	38.5%	5.7%	-11.1%	33.8%
Cc1nc(-c2ccc(C(=O)O)cc2)cs1	6.6%	2.6%	79.4µM*	-8.9%	-8.8%	-0.7%
COc1ccc(/C=C2/SC(=O)N(CCC(=O)Nc3ccc(C)cc3)C2=O)cc1OC	/	/	-0.7%	/	/	/
C=CCOc1c(Cl)cc(CNc2ccc(N(C)C)cc2)cc1OC	-8.8%	-15.1%	-24.1%	-20.3%	-6.2%	8.91µM*
Cc1ccc(S(=O)(=O)NCC(Nc2cccc(Cl)c2)c2ccccc2)cc1 (stereo unspecified)	/	-7.2%	-13.4%	-21.4%	-19.8%	?
Cc1ccc(C)c(CN2C(=O)c3ccccc3S(=O)c3ccc(C(=O)N4CCN(c5cccc(Cl)c5)CC4)cc32)c1 (stereo unspecified)	/	11.7%	25.4%	-3.5%	-14.1%	16.2%
CC1=C(C(=O)Nc2cc(C)cc(C)c2)C2(CCCCC2)OC1=O	/	-5.3%	18.4%	-3.7%	/	3.9%
O=C(c1cccs1)c1no[n+]([O-])c1C(=O)c1cccs1	28.2µM*	4.6%	3.5%	-5.5%	-12.6%	25.1µM*
Cc1ccc2nc(/C(C#N)=C\c3cc(C)n(-c4cccc([N+](=O)[O-])c4)c3C)[nH]c2c1	-12.3%	-7.2%	-0.8%	-12.3%	-7.5%	-8.3%[58.9 µM]
CCOc1ccc(NC(=O)Cn2sc3nc(C)cc(C)c3c2=O)cc1	20µM*	89.1µM*	1.4%	-12.5%	-13.4%	?
CC(C)C[C@@H](CNCC(=O)[C@H](Cc1c[nH]c2ccccc12)NC(=O)c1[nH]cnc1C(=O)N[C@H](CN)CC(C)C)NC(=O)c1nc[nH]c1C(=O)N[C@@H](CC(=O)O)C(=O)O	-10.8%	1.1%	/	?	50.1µM*	?
O=c1c(O[C@H]2O[C@@H](CO)[C@H](O)[C@@H](O)[C@@H]2O)c(-c2ccc(O)cc2)oc2cc(O)cc(O)c12	11.7%	4.3%	/	-7.7%	?	-1.1%
Cc1ccc2c(c1C)NC(C(=O)O)C1CC=CC21 (stereo unspecified)	39.8µM*	56.2µM*	2.51µM*	3.16µM*	3.55µM*	?
CC(C)(C)c1ccc(C(=O)N/C(=C\c2cccc([N+](=O)[O-])c2)C(=O)Nc2cccc(C(=O)O)c2)cc1	?	?	?	-9.7%	22.4µM*	62.0%
CCC(=O)CC	/	/	/	-4.6%[60.1 µM]	/	/
Cc1ccc(C(=O)Nc2nc3nc(-c4ccccc4)cc(=O)n3[nH]2)cc1	-16.0%[11.6 µM]	13.9%	11.6%	6.8%	79.4µM*	-2.2%
C#CCOCCOCCOCCNc1nc(N2CCN(C(=O)[C@H]([C@@H](C)CC)n3cc([C@@H](N)CC(C)C)nn3)CC2)nc(N2CCN(C(=O)[C@H](CCCCN)n3cc([C@@H](N)CC(C)C)nn3)CC2)n1	-1.1%	-4.2%	44.4%	-18.2%	-7.6%	14.1µM*
C[C@@]1(C(=O)O)NCCc2cc(O)c(O)cc21	/	/	/	1.78µM*	/	/
SMILES	WRN inhibitor	FEN1 inh	Pol beta inh	POLK inh	POLH inh	Pol iota inh
Oc1ccccc1Oc1ncc(Br)c(N2CCOCC2)n1	2.2%	-0.8%	16.6%	6.1%	-10.4%	10.2%
CC(C)CNC1=CC(=O)CC(c2ccco2)C1 (stereo unspecified)	-21.5%	-0.8%	28.2µM*	?	?	28.2µM*
O=C(N/N=C/c1cc(Cl)cc([N+](=O)[O-])c1O)c1cc(-c2ccccn2)nc2ccccc12	-17.2%	10.5%	-1.1%	-2.7%	79.4µM*	21.7%
CC(C)(O)C(O)COc1c2ccoc2cc2oc(=O)ccc12 (stereo unspecified)	-1.3%	3.3%	22.4µM*	?	?	?
COc1ccc(-n2c(=O)c3ccccc3c3ccccc3c2=O)cc1	?	0.4%	2.4%	-7.2%	-4.3%	20.0%
O=[N+]([O-])/C=C/c1cn(Cc2ccccc2)c2ccccc12	-32.5%	-15.8%	-4.0%	-5.9%	-14.4%	-7.5%
CC1CCCC(C)N1/N=C/c1ccc(O)c(O)c1 (stereo unspecified)	-4.2%[11.6 µM]	3.8%	2.24µM*	39.8µM*	?	?
Cn1ncc(N=Cc2c(O)ccc3ccccc23)c1C(=O)Nc1cccc(Cl)c1	?	10.3%	1.2%	-10.4%	50.1µM*	?
O=C(c1cc(Br)c(Br)s1)N1CCOCC1	0.1%	-10.4%	/	-3.1%	-12.0%	29.1%
O=c1c2ccccc2nc(/C=C/c2ccc([N+](=O)[O-])o2)n1CCCO	-7.3%	4.1%	?	1.1%	15.8µM*	-27.6%
Nc1c(N=Nc2ccc(-c3ccc(N=Nc4cc(S(=O)(=O)O)c5ccccc5c4N)cc3)cc2)cc(S(=O)(=O)O)c2ccccc12	/	/	/	1.12µM*	/	/
Cc1cc(O)c(C(=O)/C=C/c2cccc([N+](=O)[O-])c2)c(=O)o1	-27.2%	-8.5%	?	?	79.4µM*	39.8µM*
Cc1cc(C)cc(N(CC(=O)NC2CC3CCC2C3)S(C)(=O)=O)c1 (stereo unspecified)	12.0%	5.8%	-1.0%	-8.2%	1.3%	89.1µM*
CC1=NN2C(=N)/C(=C\c3ccc(SCc4ccccc4)o3)C(=O)N=C2S1	?	-6.9%	?	-14.4%	?	?
CC1=NN(c2ccccc2)C(=O)/C1=C/C=C/c1ccccc1	-15.7%[11.6 µM]	-18.8%	35.5%	-2.8%	15.8µM*	9.3%
Cc1cc(C)c2c(=O)[nH]c(SCC(=O)Nc3ccccc3)nc2n1	-13.5%	6.5%	1.2%	-10.4%	9.5%	-1.6%
COc1ccc(-n2c(C)cc(/C=C3\C(=N)N4N=C(CC(=O)N5CCOCC5)SC4=NC3=O)c2C)cc1	5.3%[11.6 µM]	3.5%	0.891µM*	?	31.6µM*	50.1µM*
COc1ccc(/C=N/Nc2ncnc3c2[nH]c2ccc(C)cc23)c(OC)c1OC	?	?	0.6%	-1.6%	25.1µM*	22.4%
CCCCCCCCCC[n+]1ccc(/C=C/c2c(C)[nH]c3ccccc23)c2ccccc21	/	44.7µM*	/	?	/	58.9%
Cc1oc2ncn(CC(C)C)c(=O)c2c1C(=O)NCCCN1CCCCC1C (stereo unspecified)	/	0.0%	12.0%	2.7%	-2.8%	-8.2%

Source: PubChem BioAssay (National Center for Advancing Translational Sciences (NCATS))
